Experimental findings from PubChem BioAssay (NCI) are described below.

Each structure is given as a SMILES string. Compounds without any hit were thinned out: in the full panel of roughly 83,000, 20% have a hit.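 A percent growth of 40 corresponds to 60% growth inhibition; 0 means no net growth; -100 means all cells died. Active threshold: below 10.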 A number with no mark means an inactive call. Active and inactive are the calls of the source.

This test concerns MOLT-4 leukemia. Briefly: NCI-60 one-dose screen, 48 h (100 = growth as untreated, 0 = no growth, -100 = all killed). Particulars: 10 µM. The protocol: Growth inhibition of the MOLT-4 human tumor cell line is measured as a screen for anti-cancer activity. Cells are grown in 96 well plates and exposed to the test compound for 48 hours. Compounds are tested at a single concentration, which is 10^-5 M for most compounds. The reported endpoint is percent growth (GI% or GIPRCNT), where numbers from 0 - 100% represent growth inhibition, and numbers from -100% - 0 represent cell death. For example, a value of 40 represents 60% growth inhibition. A value of 0 means no net growth occurred over the course of the experiment. A value of -40 indicates 40% of cells at the beginning of the experiment died by the end of the experiment. A value of -100 means all cells are dead at the end of the experiment.
NCI-60 Human Tumor Cell Lines Screen was performed using the standard one-dose NCI protocol, which is described in more detail at https://dtp.cancer.gov/discovery_development/nci-60/default.htm.
Compounds with GIPRCNT values below 10 were considered active. Activity score was based on GIPRCNT using the following formula: […]
Score is 0 for GIPRCNT values of 100 or above, 50 for GIPRCNT values of 0, and 100 for GIPRCNT values of -100.
On to `Cc1ccccc1N=C(c1ccccc1)C1C(=O)c2ccccc2C1=O`, for which the growth was 56.4%.
Turning to `CC1=NN(c2ccccc2)C(=O)/C1=C\N1CC(=O)NC1=S`, the growth was 102%.
Turning to `CC(=O)c1ccc2c(ccc3ccccc32)c1`, the growth was 93%.
In the case of `O=[N+]([O-])c1ccc(Cl)c(S(=O)(=O)O)c1` it was 89.7%; in that of `NC(N)=Nc1cc2ccccc2c2ccccc12`, 41.6%.
In the case of `c1csc(-c2cc(-c3cc(-c4cccs4)[nH]n3)n[nH]2)c1` it was 97.7%; in that of `Cc1ccccc1C1N=C2Oc3ccccc3C=C2C(=O)N1` (stereo not given), 44%; in that of `O=C1C=CC(=O)N1c1ccc(I)cc1Cl`, 128%.
Consider `CN(C)c1ccc(C(c2ccc(O)cc2)c2ccc(N(C)C)cc2)cc1`, for which the growth was 86.4%.
In the case of `c1ccc(/C(=N\N=C(/c2ccccc2)c2cccs2)c2cccs2)cc1` it was 91.9%; in that of `Cc1ccc(C(=O)N/N=C/c2ccc3c(c2)OCO3)cc1`, 91.2%.
Regarding `CCc1ccc(/C(C#N)=C/C=C/c2ccccc2)cc1`, the growth was 20.7%.
In the case of `CC1(C)/C(=C\CO)C2CCC1C2` (stereo not given) it was 107%.
Turning to `COc1cccc(/C=N/NC(=S)NC2CC3CCC2C3)c1O` (stereo not given), the growth is 44.8%.
The figure for `Cc1cc(N)ccc1-c1ccc(N)cc1C` is 103%.
The figure for `Cc1cc(Cc2cc(C)c(N)cc2N)c(N)cc1N` is 73.2%.
In the case of `COc1cc(-c2ccc(NC(=O)NC3CC3)c(OC)c2)ccc1NC(=O)NC1CC1` it was 38.1%; in that of `COc1ccc(-c2cc3c(nn2)-c2ccccc2C3=O)cc1`, 57.1%; in that of `O=C(O)CCC(=O)OC(C1CO1)C(OC(=O)CCC(=O)O)C1CO1` (stereo not given), 99.8%.
`Cc1ccc(C)n1-c1ccsc1C(=O)NNC(=O)C(Cl)Cl`: the growth was 118%.
Take `COC(=O)Nc1nc2ccc(C(=O)c3ccc(F)cc3)cc2[nH]1`: the growth was -27% (active).
In the case of `Cc1cccc([N+](=O)[O-])c1Cl` it was 122%.
In the case of `CCCCC(=O)c1ccc(OC)cc1` it was 104%.
In the case of `CC(C)OC(=O)c1cc(NC(=S)OC(C)C)ccc1Cl` it was 75.7%; in that of `CCOC(=O)CNN`, 112%.
Turning to `CCN=c1cc2sc3cc(NCC)c(C)cc3nc-2cc1C`, the growth was 8.77% (active).
The figure for `Cc1ccncc1C(N)=O` is 95.2%; for `COc1cc2c(cc1O)CC[C@@H]1C2CC[C@@]2(C)C1CC[C@@H]2O` (stereo not given in full) it is 31.8%.
As for `CC(C)OC(C(=O)O)c1ccccc1` (stereo not given), the growth was 125%.
The figure for `CC1OC(Oc2c(-c3ccc(O)c(O)c3)oc3cc(O)cc(O)c3c2=O)C(O)C(O)C1O` (stereo not given) is 108%; for `COc1cc(C(=O)N/N=C/c2cccc([N+](=O)[O-])c2)cc(OC)c1OC` it is 70.7%.
The figure for `CC(=O)c1c[nH]c2ccccc12` is 104%; for `C#C[C@H]1CCCCCC1O` (stereo not given in full) it is 98.4%; for `O=[N+]([O-])c1ccc(Sc2ccncn2)c([N+](=O)[O-])c1` it is 66.1%.
In the case of `O=C(O)/C=C/C(=O)NCc1ccccc1` it was 101%; in that of `Nc1nc(OCc2ccccc2)c2[nH]cnc2n1`, 73%; in that of `CCCNC(=O)c1ccc(S(N)(=O)=O)cc1`, 109%.
Turning to `O=C1C=CC2=C3c4cc(O)c(O)cc4CC3(O)COC2=C1O` (stereo not given), the growth was 103%.
The figure for `CC1(C(=O)O)NC(C(=O)O)Cc2c1[nH]c1ccccc21` (stereo not given) is 88.8%.
With `CC(=O)OCCO`, the growth is 102%.
